Measured values: PubChem BioAssay (NCATS)
Records with an inconclusive call do not appear. Active and inactive are the calls of the source. Unless noted, calls come from the whole dose curve; as a rule, active = well fitted curve in the direction sought with a large enough effect; inconclusive = small, poorly fitted or top-dose-only effect, or another doubt; inactive = no such curve, though single readings can be large; an effect the other way counts as inactive or inconclusive.

Tests used:
[1] = target: Bile acid receptor (Homo sapiens) (UniProt Q96RI1); test: qHTS assay for small molecule antagonists of farnesoid X receptor signaling (AID 588526; calls by dose curve; note: % is set by controls: 0 for no effect and ±100 for the full control effect)
How it was run: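 Antagonist mode: titrated compounds tested against chenodeoxycholic acid stimulation (normalized to 50 uM CDCA and DMSO) in GeneBLAzer HEK293T cells for 16 h. Beta-lactamase read by CCF4 fluorescence; IC50 from Hill fits.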

[2] = qHTS assay for small molecule antagonists of peroxisome proliferator-activated receptor delta signaling (AID 588535; active = well fitted inhibition curve with a large enough effect in the signal ratio, with a control signal flat, not every such curve was filed as active; the % refers to the signal ratio;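 for max response: cells co-treated with a PPAR-delta agonist as stimulator during compound exposure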); conditions: HEK293T PPARd-UAS-bla, beta-lactamase FRET ratio, 18 h; 460 nm channel
How it was run: (§1)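 Cells were seeded at 4000 per well in assay medium containing 2% charcoal/dextran FBS and held 5 hrs at 37 C. Compounds were then added for 18 hrs. CCF4 substrate was applied for 2 hrs at room temperature before fluorescence reading.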

[3] = target: Peroxisome proliferator-activated receptor delta (Homo sapiens) (UniProt Q03181); test: as above
How it was run: as §1

[4] = target: Peroxisome proliferator-activated receptor gamma (Homo sapiens) (UniProt P37231); test: qHTS assay for small molecule agonists of peroxisome proliferator-activated receptor gamma signaling (AID 588536; active = well fitted curve in the direction sought with a large enough effect in the signal ratio, with a control signal flat, not every such curve was filed as active; the % refers to the signal ratio;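 note: 0% = DMSO basal wells and 100% = rosiglitazone at 2 µM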)
How it was run: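 HEK293 UAS-bla reporter line, 1% charcoal/dextran FBS; titration, 16 h, 37 C; CCF4 loading 2 h RT; fluorescence 460/530 nm. Normalized to rosiglitazone 2 uM = 100%, DMSO = 0%.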

[5] = target: Peroxisome proliferator-activated receptor gamma (Homo sapiens) (UniProt P37231); test: qHTS assay for small molecule antagonists of peroxisome proliferator-activated receptor gamma signaling (AID 588537; active = well fitted inhibition curve with a large enough effect in the signal ratio, with a control signal flat, not every such curve was filed as active; the % refers to the signal ratio;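 note: reporter cells co-stimulated with 50 nM rosiglitazone agonist during compound treatment; % of control where 0% means no effect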)
How it was run: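 Step one: plate 3000 HEK293 UAS-bla cells per well in medium with 1% stripped serum and hold 6-6.5 h at 37 C. Step two: add compound and 50 nM agonist for 16 h. Step three: CCF4 loading, fluorescence read.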

[6] = target: Vitamin D3 receptor (Homo sapiens) (UniProt P11473); test: qHTS assay for small molecule antagonists of vitamin D receptor signaling (AID 588541; calls by dose curve;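 note: receptor activated by calcitriol during compound treatment; series mostly up to about 77 µM; % is set by controls: 0 for no effect and ±100 for the full control effect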)
How it was run: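 VDR-UAS-bla HEK293T cells in 2% charcoal-stripped FBS were stimulated with 1-alpha,25-dihydroxyvitamin D3 (3 nM final) plus compound for 16 h at 37 C. The beta-lactamase CCF4 readout was normalized to 50 nM agonist and DMSO, and Hill fits gave IC50.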

[7] = target: Vitamin D3 receptor (Homo sapiens) (UniProt P11473); test: qHTS assay for small molecule agonists of vitamin D receptor signaling (AID 588543; calls by dose curve;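 note: 0% = DMSO basal and 100% = reference agonist control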)
How it was run: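 VDR-UAS-bla HEK293T cells, 2000/well, 2% charcoal-stripped FBS; compound titration 16 h at 37 C; CCF4 beta-lactamase ratio read. Normalized to 50 nM 1-alpha,25-dihydroxyvitamin D3 (100%) and DMSO; Hill fit gives EC50, efficacy.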

[8] = qHTS assay for small molecule agonists of retinoid X receptor alpha signaling (AID 588544); conditions: HEK293T RXRa-UAS-bla, beta-lactamase reporter, 18 h; 530 nm emission
[9] = target: Thyroid hormone receptor beta (Homo sapiens) (UniProt P10828); test: qHTS assay for small molecule agonists of thyroid hormone receptor beta signaling (AID 588545; calls by dose curve;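 note: 0% = DMSO only and 100% = 10 nM T3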)
How it was run: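 TR-UAS-bla GripTite HEK 293 cells (2500/well, medium with 2% charcoal/dextran FBS) were treated in agonist mode for 18 h at 37 C, titrated. Beta-lactamase was read by CCF4 ratio after 2 h; normalized to 10 nM T3 (100%) and DMSO, Hill-fitted for EC50 and efficacy.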

[10] = target: Thyroid hormone receptor beta (Homo sapiens) (UniProt P10828); test: qHTS assay for small molecule antagonists of thyroid hormone receptor beta signaling (AID 588547; active = well fitted inhibition curve with a large enough effect in the signal ratio, with a control signal flat, not every such curve was filed as active; the % refers to the signal ratio;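 note: cells stimulated with 0.4 nM T3 agonist during compound exposure; series mostly up to about 77 µM; % is set by controls: 0 for no effect and ±100 for the full control effect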); conditions: TR-UAS-bla HEK293, beta-lactamase ratio, antagonist mode, 18 h
How it was run: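 TR-UAS-bla GripTite HEK293 cells in 2% charcoal/dextran FBS medium; compounds 0.59 nM to 92 uM with T3 at 0.4nM final, 18 h at 37 C. Beta-lactamase read by CCF4 fluorescence (460/530 nm); Hill fits gave IC50 and efficacy.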

[11] = qHTS assay for small molecule agonists of the antioxidant response element (ARE) signaling pathway (AID 651741; active = well fitted activation curve with a large enough effect in the signal ratio; the % refers to the signal ratio; note: % of control where 0% means no effect)
How it was run: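 HepG2 ARE-bla cells plated at 2,000 cells/well and incubated 5 h at 37 C/5% CO2 received 23 nL compound in DMSO. After 16 h at 37 C, LiveBLAzer B/G FRET substrate was applied for 2 h at room temperature and fluorescence read.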

[12] = qHTS assay for small molecule activators of the p53 signaling pathway (AID 651743; active = well fitted activation curve with a large enough effect in the signal ratio, not every such curve was filed as active; the % refers to the signal ratio; note: series mostly up to about 92 µM; % of control where 0% means no effect); conditions: HCT-116 p53RE-bla, beta-lactamase FRET ratio, 16 h; activation: stronger effect = higher value
How it was run: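 HCT-116 p53RE-bla, 4,000 cells/well; 5 h settle; cpd/DMSO 16 h, 37 C; LiveBLAzer B/G 2 h RT; fluorescence intensity.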

[13] = qHTS assay for small molecule activators of the nuclear factor-kappa B (NF-kB) signaling pathway (AID 651749; active = well fitted activation curve with a large enough effect in the signal ratio; the % refers to the signal ratio; note: series mostly up to about 77 µM; % of control where 0% means no effect); conditions: NF-kB-bla ME-180 cells, beta-lactamase FRET ratio, 16 h; stronger effect = higher value
How it was run: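 Incubation lasted 16 hr at 37C in 5% CO2 after 23 nL compound addition to ME-180 NF-kB-bla cells. Activation appears as beta-lactamase-mediated FRET loss.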

[14] = qHTS assay for environmental chemicals that activate the Aryl hydrocarbon Receptor (AhR) signaling pathway (AID 651777); conditions: 1A2-DRE human hepatoma cells, luciferase, 24 h; activation: stronger effect = higher value; note: % of control where 0% means no effect; nearly all actives have a fitted effect of over 15% in size
How it was run: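 Concentration–response screening used 1,200 1A2-DRE cells per well, 24 hr compound exposure (37 C, 5% CO2), and One-Glo luminescence as the AhR-driven CYP1A2 reporter signal.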

[15] = target: Peroxisome proliferator-activated receptor alpha (Homo sapiens) (UniProt Q07869); test: qHTS assay for small molecule agonists of the peroxisome proliferator-activated receptor alpha (PPARalpha) signaling pathway (AID 651778); conditions: PathHunter PPARalpha complementation, chemiluminescence, 6 h; max response: stronger effect = higher value; note: % of control where 0% means no effect
How it was run: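 Enzyme-fragment complementation assay in which ligand-bound PPARalpha translocates and forms an active enzyme that generates chemiluminescence. Cells were plated overnight, exposed to compound for 6 hr at 37 C, and then given detection reagent for 60 min at room temperature.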

[16] = qHTS assay for small molecule agonists of the antioxidant response element (ARE) signaling pathway measured by Nrf2-dependant transcriptional activity (AID 720636; active = well fitted curve in the direction sought with a large enough effect in the repeat runs; an effect the other way counts as inactive or inconclusive;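 note: HepG2 cells with an ARE-driven luciferase reporter; % of control where 0% means no effect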)
How it was run: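 Attachment 6 hr at 37 C, then compound versus DMSO vehicle for 16 hr in ARE-luc HepG2 cells (1% dialyzed FBS); luminescence recorded 30 min after ONE-Glo addition at room temperature.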

[17] = qHTS assay for small molecule agonists of the antioxidant response element (ARE) signaling pathway measured by Nrf2-dependant transcriptional activity - cell viability counter screen (AID 720653; active = well fitted curve in the direction sought with a large enough effect in the repeat runs; an effect the other way counts as inactive or inconclusive; note: % is set by controls: 0 for no effect and ±100 for the full control effect); conditions: ARE-bla HepG2 viability, CellTiter-Glo ATP luminescence, 16 h; max response: stronger effect = lower value
How it was run: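 ARE-bla HepG2 cells treated with compounds for 16 h at 37C; this counter screen measures viability as intracellular ATP by CellTiter-Glo luminescence after 30 min at room temperature.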

[18] = qHTS assay for cell viability of HEK293 cells (AID 743288); conditions: ATP luminescence (CellTiter-Glo), 18 h; max response: stronger effect = lower value; note: % is set by controls: 0 for no effect and ±100 for the full control effect; nearly all actives have a fitted effect of over 50% in size
How it was run: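 Parental HEK293 cells, 2,000 per well, preincubated at least 5 h at 37 C, then exposed to compounds in DMSO for 18 h at 37 C. Viability by CellTiter-Glo ATP luminescence after 30 min at room temperature.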

[19] = qHTS assay for cell viability of the p53RE-bla HCT-116 cell line (AID 743292); note: % is set by controls: 0 for no effect and ±100 for the full control effect; nearly all actives have a fitted effect of over 55% in size
How it was run: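 Compound-exposed HCT-116 (p53RE-bla) cells, 4,000 per well, were kept 16 h at 37 C following a 5 h preincubation. Cell number was estimated from total ATP by CellTiter-Glo luminescence read after 30 min at room temperature.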

[20] = NCATS anti-infectives library activity on HEK293 viability as a counter-qHTS vs the C. elegans viability qHTS (AID 1745854); note: % is set by controls: 0 for no effect and ±100 for the full control effect
How it was run: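 HEK293 cells, 1500 per well, exposed 24 hr at 37C in 5% CO2 to compounds in a 1:5 titration, up to 41.7 uM final. Viability read as CellTiter-Glo luminescence after 10 min at room temperature.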

[21] = target: Nuclear receptor subfamily 1 group I member 2 (Rattus norvegicus) (UniProt Q9R1A7); test: qHTS assay for small molecule activators of the rat pregnane X receptor (rPXR) signaling pathway (AID 651751; call rule not given here; note: 0% is about no effect); conditions: rPXR reporter cells, luciferase (One-Glo), 24 h
[22] = qHTS assay for small molecule activators of the human pregnane X receptor (PXR) signaling pathway (AID 720659; call rule not given here; note: 0% is about no effect)

Vitamin D3 receptor (Homo sapiens), sequence (P11473 whole entry, looked up): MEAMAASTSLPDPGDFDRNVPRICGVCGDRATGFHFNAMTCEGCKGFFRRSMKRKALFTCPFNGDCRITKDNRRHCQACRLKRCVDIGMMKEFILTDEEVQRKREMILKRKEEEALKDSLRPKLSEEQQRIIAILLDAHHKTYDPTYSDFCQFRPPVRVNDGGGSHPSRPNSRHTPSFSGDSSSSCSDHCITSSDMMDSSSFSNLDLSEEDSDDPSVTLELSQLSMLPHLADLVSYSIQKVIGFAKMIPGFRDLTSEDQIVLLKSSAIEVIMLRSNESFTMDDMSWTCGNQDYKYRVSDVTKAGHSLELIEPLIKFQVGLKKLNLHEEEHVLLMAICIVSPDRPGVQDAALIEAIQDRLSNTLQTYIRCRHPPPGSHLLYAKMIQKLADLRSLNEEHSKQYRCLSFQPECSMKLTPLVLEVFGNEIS
Peroxisome proliferator-activated receptor gamma (Homo sapiens), sequence (P37231 whole entry, looked up): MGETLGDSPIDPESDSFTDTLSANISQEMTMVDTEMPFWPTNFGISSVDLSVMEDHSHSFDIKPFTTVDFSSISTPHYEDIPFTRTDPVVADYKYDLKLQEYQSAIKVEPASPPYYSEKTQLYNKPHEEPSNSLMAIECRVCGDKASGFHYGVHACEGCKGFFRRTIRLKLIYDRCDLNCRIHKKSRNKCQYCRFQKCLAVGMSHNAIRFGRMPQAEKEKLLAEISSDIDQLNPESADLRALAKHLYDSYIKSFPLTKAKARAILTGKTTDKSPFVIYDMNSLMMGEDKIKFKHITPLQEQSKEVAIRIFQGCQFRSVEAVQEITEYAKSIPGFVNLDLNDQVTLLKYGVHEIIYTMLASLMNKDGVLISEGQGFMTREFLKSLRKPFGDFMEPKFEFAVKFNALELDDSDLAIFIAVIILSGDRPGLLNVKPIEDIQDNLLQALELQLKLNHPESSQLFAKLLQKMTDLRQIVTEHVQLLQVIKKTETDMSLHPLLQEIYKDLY
Thyroid hormone receptor beta (Homo sapiens), sequence (P10828 whole entry, looked up): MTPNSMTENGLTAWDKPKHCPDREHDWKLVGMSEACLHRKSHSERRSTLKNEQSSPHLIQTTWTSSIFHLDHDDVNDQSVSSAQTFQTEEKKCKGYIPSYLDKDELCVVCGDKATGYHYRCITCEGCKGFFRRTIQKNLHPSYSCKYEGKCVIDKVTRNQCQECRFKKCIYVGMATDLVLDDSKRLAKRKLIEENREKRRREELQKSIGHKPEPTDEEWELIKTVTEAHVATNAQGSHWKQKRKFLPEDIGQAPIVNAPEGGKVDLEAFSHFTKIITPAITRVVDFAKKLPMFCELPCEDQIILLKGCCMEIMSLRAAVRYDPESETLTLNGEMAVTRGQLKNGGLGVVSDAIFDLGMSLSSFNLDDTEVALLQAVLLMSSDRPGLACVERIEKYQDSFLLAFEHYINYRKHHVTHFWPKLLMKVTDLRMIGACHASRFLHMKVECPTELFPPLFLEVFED
Nuclear receptor subfamily 1 group I member 2 (Rattus norvegicus), sequence (Q9R1A7 whole entry, looked up): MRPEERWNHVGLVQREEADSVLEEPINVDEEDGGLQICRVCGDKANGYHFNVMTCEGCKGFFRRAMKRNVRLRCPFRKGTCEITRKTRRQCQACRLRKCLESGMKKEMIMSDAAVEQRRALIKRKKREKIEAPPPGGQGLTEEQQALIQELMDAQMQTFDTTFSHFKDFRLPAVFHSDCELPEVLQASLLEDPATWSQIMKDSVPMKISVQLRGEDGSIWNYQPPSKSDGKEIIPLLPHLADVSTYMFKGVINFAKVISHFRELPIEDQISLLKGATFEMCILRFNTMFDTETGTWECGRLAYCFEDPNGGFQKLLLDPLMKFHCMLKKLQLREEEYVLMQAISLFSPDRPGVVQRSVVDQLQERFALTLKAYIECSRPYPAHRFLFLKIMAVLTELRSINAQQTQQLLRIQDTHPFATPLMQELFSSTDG
Peroxisome proliferator-activated receptor delta (Homo sapiens), sequence (Q03181 whole entry, looked up): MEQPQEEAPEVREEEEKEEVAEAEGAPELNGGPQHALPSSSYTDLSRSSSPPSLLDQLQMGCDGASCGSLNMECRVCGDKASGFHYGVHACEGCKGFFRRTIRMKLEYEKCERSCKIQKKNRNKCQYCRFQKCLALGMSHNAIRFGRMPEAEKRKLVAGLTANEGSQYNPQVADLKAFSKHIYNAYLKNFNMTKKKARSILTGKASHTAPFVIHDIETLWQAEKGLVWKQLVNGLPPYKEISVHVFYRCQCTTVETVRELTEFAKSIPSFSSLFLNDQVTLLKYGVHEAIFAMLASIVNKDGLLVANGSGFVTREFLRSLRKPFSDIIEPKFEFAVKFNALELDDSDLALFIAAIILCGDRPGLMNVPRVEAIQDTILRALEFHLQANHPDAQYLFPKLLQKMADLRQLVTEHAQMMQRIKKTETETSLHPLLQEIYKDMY
Peroxisome proliferator-activated receptor alpha (Homo sapiens), sequence (Q07869 whole entry, looked up, the tested form may be a part): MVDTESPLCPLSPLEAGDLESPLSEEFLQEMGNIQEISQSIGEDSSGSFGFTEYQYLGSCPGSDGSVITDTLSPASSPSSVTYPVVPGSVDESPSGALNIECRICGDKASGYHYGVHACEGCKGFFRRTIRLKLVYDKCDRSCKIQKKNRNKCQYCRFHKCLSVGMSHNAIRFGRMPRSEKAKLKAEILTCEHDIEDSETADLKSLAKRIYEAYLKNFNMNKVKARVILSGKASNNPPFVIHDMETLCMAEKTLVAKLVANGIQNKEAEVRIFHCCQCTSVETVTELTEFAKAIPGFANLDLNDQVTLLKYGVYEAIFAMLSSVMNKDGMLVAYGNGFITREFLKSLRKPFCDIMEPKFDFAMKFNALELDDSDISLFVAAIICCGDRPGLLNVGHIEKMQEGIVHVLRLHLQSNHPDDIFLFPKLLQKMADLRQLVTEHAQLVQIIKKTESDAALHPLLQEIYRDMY
Bile acid receptor (Homo sapiens), sequence (Q96RI1 whole entry, looked up): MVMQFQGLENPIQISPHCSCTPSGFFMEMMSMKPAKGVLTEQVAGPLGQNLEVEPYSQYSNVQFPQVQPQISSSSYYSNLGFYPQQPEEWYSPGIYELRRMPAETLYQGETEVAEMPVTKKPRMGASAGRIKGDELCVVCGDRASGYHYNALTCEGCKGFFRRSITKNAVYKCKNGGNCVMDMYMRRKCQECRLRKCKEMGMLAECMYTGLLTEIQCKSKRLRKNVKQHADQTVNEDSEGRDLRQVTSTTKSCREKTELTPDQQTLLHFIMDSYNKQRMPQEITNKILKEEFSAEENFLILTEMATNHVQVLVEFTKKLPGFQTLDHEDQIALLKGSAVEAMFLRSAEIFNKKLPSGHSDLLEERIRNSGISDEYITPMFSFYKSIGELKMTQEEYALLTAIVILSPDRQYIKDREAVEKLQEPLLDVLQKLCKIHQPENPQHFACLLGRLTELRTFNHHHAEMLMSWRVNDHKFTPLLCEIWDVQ

O=C(O)CCCCCCCCC(=O)O
inactive: outcome [1] | Potency [3] | outcome [4] | outcome [5] | outcome [6] | outcome [7] | outcome [9] | activity change % (negative = inhibition) [10] 3.38% | Potency [11] | activation [12] 0.877% | activation [13] -1.2% | activation [14] -2.45% | max response [15] -0.446% | Potency [16] | max response [17] -1.89% | max response [18] -12.5% | Potency [19] | Potency [20] | max response [21] -1.81% | outcome [22]
9.91%: max response [8]
1.66%: max response [2]
